ChEMBL document CHEMBL4513135, “CO-ADD screening of IQOG CSIS (Spain) compounds”
Where “and” joins values, the source holds several entries; their conditions need not be identical. Equal values may be shown once. Results with a measured potency or affinity are listed apart.

Tests used:
Staphylococcus aureus = conditions: Concentration 32 ug.mL-1, ASSAY_TEST Inhibition of Bacterial Growth, detection method Absorption (OD600), MEDIA CAMHB, plate type 384well, NBS, CORNING #3640, time 18 hr
Escherichia coli = conditions: Concentration 32 ug.mL-1, ASSAY_TEST Inhibition of Bacterial Growth, detection method Absorption (OD600), MEDIA CAMHB, plate type 384well, NBS, CORNING #3640, time 18 hr

SMILES: CCOC(=O)c1cc2ccccc2[nH]1
- Inhibition (Staphylococcus aureus): 8.39%
- Inhibition (Escherichia coli): 13.65%

SMILES: Nc1c2c(nc3ccc([N+](=O)[O-])cc13)CCCC2
- Inhibition (Staphylococcus aureus): 53.1%
- Inhibition (Escherichia coli): 1.31%

SMILES: Cc1nc(NO)c2c(C)nn(-c3ccccc3)c2n1
- Inhibition (Staphylococcus aureus): 6.32%
- Inhibition (Escherichia coli): 4.93%

SMILES: CC(C)CC(C)NNC(=O)c1cc2ccccc2[nH]1 (centres undefined)
- Inhibition (Staphylococcus aureus): -8.06%
- Inhibition (Escherichia coli): -7.16%

SMILES: Br.C#CCNCC
- Inhibition (Staphylococcus aureus): 25.79%
- Inhibition (Escherichia coli): 18.7%

SMILES: NNC(=O)c1cc2ccccc2n1Cc1ccccc1
- Inhibition (Staphylococcus aureus): -21.85%
- Inhibition (Escherichia coli): -14.39%

SMILES: CCOC(=O)c1cc2cc(OC(=O)Oc3ccc([N+](=O)[O-])cc3)ccc2[nH]1
- Inhibition (Staphylococcus aureus): 13.73%
- Inhibition (Escherichia coli): -33.4%

SMILES: C=C1CN(C)c2c(C#N)cc(C#N)c(=S)n21
- Inhibition (Staphylococcus aureus): 18.51%
- Inhibition (Escherichia coli): -1.72%

SMILES: COc1ccccc1C1C(C#N)=C(N)Oc2ccc3ccccc3c21 (centres undefined)
- Inhibition (Staphylococcus aureus): 38.4%
- Inhibition (Escherichia coli): -7.08%

SMILES: N#CC1(Br)C(=NBr)Oc2ccc3ccccc3c2C1c1ccc([N+](=O)[O-])cc1 (centres undefined)
- Inhibition (Staphylococcus aureus): 17.16%
- Inhibition (Escherichia coli): -19.01%

SMILES: C=CCNCc1cc2cc(OCCCC3CCN(Cc4ccccc4)CC3)ccc2[nH]1.O.O=C(O)C(=O)O.O=C(O)C(=O)O
- Inhibition (Staphylococcus aureus): 13.83%
- Inhibition (Escherichia coli): -23.08%

SMILES: N#Cc1cc(C#N)c(NCc2ccccc2)nc1N
- Inhibition (Staphylococcus aureus): 27.12%
- Inhibition (Escherichia coli): -14.28%

SMILES: Cl.N#Cc1cc(C#N)c(N2CCCC2)nc1Cl
- Inhibition (Staphylococcus aureus): 37.39%
- Inhibition (Escherichia coli): -6.69%

SMILES: COc1ccc2cc(C3C4=C(CC(C)(C)CC4=O)Oc4nc5c(c(N)c43)CCCCC5)c(Cl)nc2c1 (centres undefined)
- Inhibition (Staphylococcus aureus): 27.31%
- Inhibition (Escherichia coli): 12.92%

SMILES: COc1ccc(/C=C2/N=C(c3ccccc3)OC2=O)cc1OC
- Inhibition (Staphylococcus aureus): -19.31%
- Inhibition (Escherichia coli): -9.68%

SMILES: COc1ccccc1C1C(C#N)=C(N)Oc2c1ccc1ccccc21 (centres undefined)
- Inhibition (Staphylococcus aureus): 19.36%
- Inhibition (Escherichia coli): -9.01%

SMILES: CCOC(=O)c1cc2c(N)c3c(nc2nc1C)CCCC3
- Inhibition (Staphylococcus aureus): 8.67%
- Inhibition (Escherichia coli): -8.78%

SMILES: CNCc1cc2cc(OCc3ccccc3)ccc2n1C.Cl
- Inhibition (Staphylococcus aureus): 43.08%
- Inhibition (Escherichia coli): 3.38%

SMILES: CSC1=NC(=Cc2cn(C)c3ccccc23)C(=O)N1C
- Inhibition (Staphylococcus aureus): 3.9%
- Inhibition (Escherichia coli): -1.24%

SMILES: CSC1=NC2(CC2c2ccccc2)C(=O)N1C (centres undefined)
- Inhibition (Staphylococcus aureus): -3.53%
- Inhibition (Escherichia coli): -1.26%

SMILES: O=C1OC(c2ccccc2)=NC1=Cc1ccc([N+](=O)[O-])cc1
- Inhibition (Staphylococcus aureus): 5.7%
- Inhibition (Escherichia coli): 7.71%

SMILES: COc1cc(Br)c(C=O)cc1OC
- Inhibition (Staphylococcus aureus): 28.77%
- Inhibition (Escherichia coli): 5%

SMILES: Cc1cc(Br)cc(C)c1NC=C(C#N)C#N
- Inhibition (Staphylococcus aureus): 7.73%
- Inhibition (Escherichia coli): 12.6%

SMILES: CCOc1nc2nc(CCc3ccccc3)ccc2c(-c2ccccc2)c1C#N
- Inhibition (Staphylococcus aureus): 14.64%
- Inhibition (Escherichia coli): -39.9%

SMILES: CCOC(=O)C1=C(C)OC(N)=C(C#N)C1c1ccc([N+](=O)[O-])cc1 (centres undefined)
- Inhibition (Staphylococcus aureus): 16.31%
- Inhibition (Escherichia coli): -9.87%

SMILES: CC1=NC(=Cc2ccc([N+](=O)[O-])cc2)C(=O)O1
- Inhibition (Staphylococcus aureus): 3.5%
- Inhibition (Escherichia coli): -3.97%

SMILES: C#CCNc1nc(N)c(C#N)cc1C#N
- Inhibition (Staphylococcus aureus): -1.17%
- Inhibition (Escherichia coli): -11.19%

SMILES: N#Cc1c(N)nc2[nH]nc(N)c2c1-c1ccccc1
- Inhibition (Staphylococcus aureus): 40.83%
- Inhibition (Escherichia coli): -6.5%

SMILES: N#CC1=C(Cl)Oc2c(ccc3ccccc23)C1c1ccccc1 (centres undefined)
- Inhibition (Staphylococcus aureus): 14.99%
- Inhibition (Escherichia coli): -36.62%

SMILES: N#CC1=C(N)Oc2ccc3ccccc3c2C1c1ccccc1 (centres undefined)
- Inhibition (Staphylococcus aureus): 40.09%
- Inhibition (Escherichia coli): -6.38%

SMILES: COC1=C(C#N)C(c2ccccc2)C(C=O)=C(Cl)N1 (centres undefined)
- Inhibition (Staphylococcus aureus): 40.42%
- Inhibition (Escherichia coli): -6.81%

SMILES: N#CC1(Br)C(=NBr)Oc2c(ccc3ccccc23)C1c1ccccc1[N+](=O)[O-] (centres undefined)
- Inhibition (Staphylococcus aureus): 52.21%
- Inhibition (Escherichia coli): -16.66%

SMILES: COc1nc(Cl)c(C#N)c(-c2ccccc2)c1C#N
- Inhibition (Staphylococcus aureus): 35.41%
- Inhibition (Escherichia coli): -14.05%

SMILES: COc1ccc(-c2cc(-c3cc4c(C)cc(C)cc4nc3Cl)cc(=O)[nH]2)cc1
- Inhibition (Staphylococcus aureus): 21.85%
- Inhibition (Escherichia coli): -16.03%

SMILES: COc1cc(C=NNC(=O)Cc2c[nH]c3ccccc23)ccc1O
- Inhibition (Staphylococcus aureus): 8.14%
- Inhibition (Escherichia coli): -0.45%

SMILES: Cl.N#Cc1c(Cl)nc(N)nc1NCCO
- Inhibition (Staphylococcus aureus): -0.92%
- Inhibition (Escherichia coli): -1.11%

SMILES: COc1ccc(-c2c(C#N)c(=O)oc3c2ccc2ccccc23)cc1
- Inhibition (Staphylococcus aureus; 32 ug/mL): 29.57% and 19.64%
- Inhibition (Escherichia coli; 32 ug/mL): -26.6% and -23.12%

SMILES: N#C/C(=C\c1ccccc1)C(=O)c1ccccc1
- Inhibition (Staphylococcus aureus): 10.5%
- Inhibition (Escherichia coli): 8.34%

SMILES: COc1ccc(-c2cc(-c3cc4ccc(F)cc4nc3Cl)cc(=O)[nH]2)cc1
- Inhibition (Staphylococcus aureus): 24.97%
- Inhibition (Escherichia coli): -19.12%

SMILES: Cn1cc(C(=O)NN)c2ccccc21
- Inhibition (Staphylococcus aureus): 4.01%
- Inhibition (Escherichia coli): 20.35%

SMILES: Cc1nc2c3c(C)nn(-c4ccccc4)c3ncn2n1
- Inhibition (Staphylococcus aureus): 11.24%
- Inhibition (Escherichia coli): 12.68%

SMILES: CC1(C)OS(=O)(=O)C2=C1NC(N)=C(C#N)C2c1ccccc1 (centres undefined)
- Inhibition (Staphylococcus aureus): 8.23%
- Inhibition (Escherichia coli): 10.42%
